According to PubChem BioAssay AID651612 (The Scripps Research Institute Molecular Screening Center, 2012):
In all, about 2,200 compounds went through this assay and about 1,500 (68%) were called active. Rule as the data show it: active = inhibition above about 23%; inactive = the rest. So high a share suggests a set chosen from earlier hits. Not all results are given here.

target: Perilipin-5 (Homo sapiens) + 1-acylglycerol-3-phosphate O-acyltransferase ABHD5 (Homo sapiens) (UniProt Q00G26+Q8WTS1); assay: ABHD5-PLIN5 interaction inhibitors, confirmation, biochemical, luminescence (AID 651612); settings: at 4 µM, hits give high values;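 also: 0% = DMSO vehicle wells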
Sequence (Q00G26 whole entry, looked up): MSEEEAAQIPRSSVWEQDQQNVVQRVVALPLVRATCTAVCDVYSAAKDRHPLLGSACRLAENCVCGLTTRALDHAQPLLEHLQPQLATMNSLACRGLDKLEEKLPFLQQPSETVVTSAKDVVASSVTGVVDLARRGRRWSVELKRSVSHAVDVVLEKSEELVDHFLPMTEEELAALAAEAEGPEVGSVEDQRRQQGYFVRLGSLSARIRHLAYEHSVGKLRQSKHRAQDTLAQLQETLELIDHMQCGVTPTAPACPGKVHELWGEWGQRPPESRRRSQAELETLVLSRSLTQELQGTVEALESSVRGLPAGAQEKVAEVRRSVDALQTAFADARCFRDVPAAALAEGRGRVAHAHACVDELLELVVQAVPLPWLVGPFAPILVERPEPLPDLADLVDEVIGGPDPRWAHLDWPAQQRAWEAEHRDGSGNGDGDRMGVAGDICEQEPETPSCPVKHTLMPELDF
Sequence (Q8WTS1 whole entry, looked up): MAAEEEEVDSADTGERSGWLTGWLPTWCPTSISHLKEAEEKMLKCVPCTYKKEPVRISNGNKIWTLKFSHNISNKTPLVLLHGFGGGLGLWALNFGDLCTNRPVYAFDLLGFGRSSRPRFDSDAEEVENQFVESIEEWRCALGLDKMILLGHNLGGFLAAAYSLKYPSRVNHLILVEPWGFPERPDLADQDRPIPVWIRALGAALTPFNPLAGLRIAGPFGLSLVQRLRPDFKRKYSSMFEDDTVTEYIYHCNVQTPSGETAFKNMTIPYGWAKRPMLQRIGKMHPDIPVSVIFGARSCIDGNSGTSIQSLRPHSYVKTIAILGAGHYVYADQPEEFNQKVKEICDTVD

Row | SMILES | inhibition
1 | Cc1ccc2nc(-c3ccco3)c(Cc3cccc(Cl)c3)n2c1 | 26.5% (active)
2 | Cc1cccc(C)c1NC(=O)C(c1cccc2ccccc12)n1c(=O)c(-c2ccco2)nc2ccccc21 (stereo unspecified) | 53% (active)
3 | O=C(c1cccnc1)N(c1cc2sc(=O)oc2c2ccccc12)S(=O)(=O)c1ccccc1 | -3.41% (inactive)
4 | CCn1c(SC)nc(O)c(C(c2ccc(OC)c(O)c2)c2c(O)nc(SC)n(CC)c2=O)c1=O | 62% (active)
5 | O=C(/C=C/c1ccc(Cl)c([N+](=O)[O-])c1)c1ccc(O)cc1 | 90.2% (active)
6 | COc1ccc(-c2cc(C(F)(F)F)nc(S(C)(=O)=O)n2)cc1OC | 52.6% (active)
7 | CC(C)(C)C1C/C(=C/c2ccco2)C(=O)/C(=C/c2ccco2)C1 (stereo unspecified) | 77.8% (active)
8 | O=C1/C(=C\c2ccc([N+](=O)[O-])cc2)CS(=O)(=O)C/C1=C/c1ccc([N+](=O)[O-])cc1 | 103% (active)
9 | O=C(/C=C(O)/C=C/c1ccc(O)cc1)/C=C/c1ccc(O)cc1 | 63.4% (active)
10 | CC(=O)c1ccc(NC(=O)CCc2nnc3ccc(NCc4ccco4)nn23)cc1 | 9.27% (inactive)
11 | COc1ccccc1-n1nnnc1S(=O)(=O)Cc1ccc(Cl)cc1 | 49.7% (active)
12 | COc1cccc2sc(N(CCCN(C)C)C(=O)C(c3ccccc3)c3ccccc3)nc12 | 18.3% (inactive)
13 | Cn1sc(=O)c2cc(S(=O)(=O)NC3CC3)ccc21 | 34.2% (active)
14 | Cc1csc(NC(=O)NC2(C(F)(F)F)Oc3ccccc3O2)n1 | 92.4% (active)
15 | COC(=O)c1nc(NC(=O)c2ccc(C(C)(C)C)cc2)n[nH]1 | 10.3% (inactive)
16 | N#Cc1ccc(C(C(=O)NCc2ccccc2)n2c(=O)c(-c3ccco3)nc3ccccc32)cc1 (stereo unspecified) | 91.9% (active)
17 | O=C(CCN1CCc2ccccc2C(O)(c2ccccc2)C1)c1ccc2c(c1)OCCO2 (stereo unspecified) | 51.6% (active)
18 | CCC(C(=O)OCCN(CC)CC)c1ccccc1 (stereo unspecified) | 79.4% (active)
19 | Nc1cccc(OCCCCCOc2cccc(N)c2)c1 | 3.48% (inactive)
20 | CCN1/C(=C\c2ccc3ccccc3[n+]2CC)Sc2cc(C)ccc21 | 16.8% (inactive)
21 | Cc1c(CCOC(=O)CC23CC4CC(CC(C)(C4)C2)C3)sc[n+]1Cc1ccc([N+](=O)[O-])cc1 | 16.8% (inactive)
22 | Cc1ccc(SC(CC(=O)c2ccc(C(C)(C)C)cc2)C(=O)O)cc1 (stereo unspecified) | 36.4% (active)

Row | SMILES | inhibition
23 | CCN1CCC(O)(/C=C/c2ccc(C)cc2)C(C(=O)/C=C/c2ccc(C)cc2)C1 (stereo unspecified) | 90.5% (active)
24 | CCc1ccc(NC(=O)CSc2nnc(-c3cnccn3)n2Cc2ccco2)cc1 | 19.6% (inactive)
25 | O=C(O)c1ccc2c(c1)C(=O)N(c1ccc(/C=C/C(=O)c3ccccc3)cc1)C2=O | 94.7% (active)
26 | O=C(CCl)Nc1ccc(Sc2ccc(NC(=O)CCl)cc2)cc1 | 40.2% (active)
27 | Cc1cc2c(c(=O)n1Cc1ccco1)C(c1ccccc1)C(C#N)=C(N)O2 (stereo unspecified) | 19% (inactive)
28 | COCCN(CCOC)c1nc(N)c2c(N)nc3c(c2c1C#N)CC(=O)N3Cc1ccc(Cl)cc1 | 32.1% (active)
29 | C[C@@H](CN1CCC[C@H]1CN1C(N)=NC[C@@H]1Cc1ccccc1)N1C[C@@H](Cc2ccccc2)N(CCCC2CCCC2)C1=N | 11.3% (inactive)
30 | COC(=O)C1(C)NC(c2ccccc2OC)C2C(=O)N(c3ccccc3)C(=O)C21 (stereo unspecified) | -5.37% (inactive)
31 | O=C(NC1CCCCC1)C(c1cc2ccccc2o1)n1c(=O)c(-c2ccco2)nc2ccccc21 (stereo unspecified) | 80.4% (active)
32 | COc1ccc(CCNC(=O)c2nnc(CS(=O)(=O)c3ccccc3)o2)cc1OC | 6.71% (inactive)
33 | CC(=O)N(c1ccc2oc(=O)sc2c1)S(=O)(=O)c1ccc(C)cc1 | -52.7% (inactive)
34 | Cc1nc(-c2ccccc2)sc1C(=O)/C=C/c1ccccc1 | 81.5% (active)
35 | O=c1[nH][nH]c2c1[C@H](c1ccc(Cl)cc1)O[C@H](CCc1ccccc1)C2 | 2.53% (inactive)
36 | CC1(C)CCSC(/C=C/c2ccccc2)=N1 | 77.3% (active)
37 | Cc1cc(-c2n[nH]c(=S)n2/N=C/C(Br)=C/c2ccccc2)n[nH]1 | 63% (active)
38 | O=C1C(Cl)=C(Oc2ccccc2)C(=O)c2ccccc21 | 85.3% (active)
39 | COc1ccc2sc(-c3ccccc3OC)c(-c3ccc(OCCN4CCCC4)cc3)c2c1 | 15.5% (inactive)
40 | COC(=O)/C=C\C(=O)Nc1cccc([N+](=O)[O-])c1 | 83.5% (active)
41 | Cc1nnnn1/C(=C\c1ccccc1)C(=O)OCC(=O)N1CC2(C)CC1CC(C)(C)C2 (stereo unspecified) | 54.9% (active)
42 | Cc1[nH]c(=O)c(C(=O)/C=C/c2ccccc2)c2c1CCCC2 | 56.5% (active)
43 | CC1=CC(C)(C)Nc2ccc(OC(=O)C(Cc3ccccc3)N3C(=O)C4CCCCC4C3=O)cc21 (stereo unspecified) | -3.56% (inactive)
44 | Cc1nc2sc(C(c3ccco3)N3CCOCC3)c(O)n2n1 (stereo unspecified) | 5.85% (inactive)

Row | SMILES | inhibition
45 | Cc1ccc(CS(=O)(=O)c2ncc(Cl)c(C(=O)Nc3nnc(C)s3)n2)cc1 | 79.9% (active)
46 | COC(C/C=C/C(=O)[C@@H](C)OCc1ccccc1)OC | 41.6% (active)
47 | CCOC(=O)C(=Cc1ccccc1OC)C(=O)OCC | 60.3% (active)
48 | COc1ccc(CNC(=O)/C(C#N)=C/c2cccc(OC)c2OC)cc1 | 56.6% (active)
49 | COC(=O)c1cnn2c(C(F)(F)F)cc(-c3ccco3)nc12 | 14% (inactive)
50 | COc1ccccc1C1/C(=C(/O)c2ccc(C)cc2)C(=O)C(=O)N1Cc1ccco1 (stereo unspecified) | 2.17% (inactive)
51 | CSc1nnc(NC(=O)c2nc(S(=O)(=O)Cc3ccc(C)cc3)ncc2Cl)s1 | 79.6% (active)
52 | COc1ccc(N/C=C(\C2OC(=O)c3ccccc32)[N+](=O)[O-])cc1 (stereo unspecified) | 9.16% (inactive)
53 | CC1(Oc2ccccc2-c2ccno2)CCN(Cc2ccc(-c3ccccc3)o2)C1 (stereo unspecified) | 16.2% (inactive)
54 | NC(=O)c1nsc(C(=O)N(CC(=O)NCc2ccc(F)cc2)Cc2ccco2)c1N | 4.49% (inactive)
55 | CC1Cc2ccccc2N1CC(=O)Nc1ccc(S(N)(=O)=O)cc1 (stereo unspecified) | 7.58% (inactive)
56 | Cc1cccc(CS(=O)(=O)c2ncc(Cl)c(C(=O)Nc3ccc(F)cc3)n2)c1 | 82.7% (active)
57 | COc1ccc(/C=C/C(=O)c2ccc(NS(=O)(=O)c3ccc(C)cc3)cc2)cc1O | 55.4% (active)
58 | CCOC(=O)C(=Cc1ccccc1)C(=O)c1ccccc1 | 98.5% (active)
59 | CCCCOC(=O)CNc1nnc(SCC(=O)OCC)[nH]c1=O | 69.3% (active)
60 | O=c1[nH]c(/C=C\c2cccc(C(F)(F)F)c2)nc(O)c1[N+](=O)[O-] | 83.9% (active)
61 | CCN(CCCNC(=O)c1ccc2c(c1)NC(=O)CN2C)c1cccc(C)c1 | 50.9% (active)
62 | Cc1cccc(C=CC(=O)c2ccc(Cl)cc2)c1 | 84.9% (active)
63 | O=C(Nc1ccccc1Cl)/C(Cl)=C(\Cl)S(=O)c1ccccc1 (stereo unspecified) | 101% (active)
64 | CCN(CC)CCN(C(=O)c1ccc2c(c1)CCCC2)c1nc2c(OC)cccc2s1 | 7.79% (inactive)
65 | O=C1C=C(c2ccc(Cl)cc2)C(=O)N1Nc1ccccc1 | 102% (active)
66 | COc1ccc2c(c1)c(=Cc1ccc(N(C)C)cc1)c1cc(-c3ccccc3)[n+](C)n12 | 28.5% (active)

Row | SMILES | inhibition
67 | CC1=CC(C)(C)Nc2ccc(OC(=O)CN3C(=O)C4CCCCC4C3=O)cc21 (stereo unspecified) | 83.2% (active)
68 | O=[N+]([O-])/C=C/c1ccc2c(ccn2Cc2ccccc2)c1 | 103% (active)
69 | CCCOc1ccc(C(=O)C(CCC(CNCC)C(=O)c2ccc(OCCC)cc2)CNCC)cc1 (stereo unspecified) | 19.7% (inactive)
70 | O=C(Cn1nc(CNc2ccc(Cl)cc2)[n+]2c1CCCCC2)c1ccc(Cl)cc1 | 19.8% (inactive)
71 | CC1(C(=O)NCc2cccc3ccccc23)CCN1Cc1ccc(-c2ccccc2)o1 (stereo unspecified) | 16.1% (inactive)
72 | N#Cc1ccccc1S(=O)(=O)N1CCN(Cc2c(O)ccc3ccccc23)CC1 | 53% (active)
73 | COc1ccc(-n2cc(CNC3CCOCC3)c(-c3cccc(F)c3)n2)cc1 | 2.9% (inactive)
74 | O=C(/C=C/c1ccc(Cl)cc1Cl)c1cccnc1 | 98.6% (active)
75 | c1ccc(CCC2=NCCn3cccc32)cc1 | 28.8% (active)
76 | O=C1/C(=C\c2ccc(O)cc2)CCC1CNc1ccc(Cl)cc1 (stereo unspecified) | 25.6% (active)
77 | Cc1cccc(NC(=O)c2nc(S(=O)(=O)Cc3ccccc3)ncc2Cl)c1 | 90.7% (active)
78 | COc1ccc2c(c1OC)C(=O)OC2Nc1nc(-c2ccccc2)cs1 (stereo unspecified) | 61.3% (active)
79 | O=[N+]([O-])c1c(NCCO)cc(Sc2nc3ccccc3s2)c2nonc12 | 51.7% (active)
80 | COc1ccc(C(C[N+](=O)[O-])n2nc(C)cc2C)cc1 (stereo unspecified) | 62.2% (active)
81 | Cc1ccc(NC(=O)c2cc(-c3ccc(C)o3)nc3ccccc23)nc1 | 24% (active)
82 | O=C(Nc1nc(-c2ccco2)c(-c2ccco2)s1)c1ccco1 | 60.6% (active)
83 | C=C1C(=O)[C@]23C[C@H]1CCC2[C@@]1(C)C(C[C@@H]3O)[C@](C)(C(=O)O)CC[C@@H]1O (stereo partly specified) | 34.6% (active)
84 | C=C(C)C(=O)O[C@H]1C/C(C)=C\C(=O)/C=C(\C)[C@H](O)[C@@H]2OC(=O)C(=C)[C@@H]21 | 45.7% (active)
85 | Cc1ccn(C(CC(=O)c2ccc(Br)cc2)C(=O)O)n1 (stereo unspecified) | 6% (inactive)
86 | O=C(/C(=C/c1cccc(Cl)c1)c1nc2ccccc2[nH]1)c1ccccc1 | 98.9% (active)
87 | CCS(=O)(=O)Nc1ccc(C2=NN(S(=O)(=O)c3ccc(F)cc3)C(c3ccco3)C2)cc1 (stereo unspecified) | 10.4% (inactive)
88 | Cc1cc(C)c(NC(=O)C[N+](C)(C)CC(O)COc2cccc3ccccc23)c(C)c1 (stereo unspecified) | 22.2% (active)

Row | SMILES | inhibition
89 | O=C(NCCOCc1ccc(Cl)cc1)c1ncn[nH]1 | 6.41% (inactive)
90 | Cc1cccc(NC(=O)c2ccc3nsnc3c2)c1C | 2.22% (inactive)
91 | O=C(Nc1ccccc1)c1nnsc1S(=O)(=O)c1ccc(Cl)cc1 | 64.1% (active)
92 | OC(CNCC1CCCO1)Cn1c2ccc(Br)cc2c2cc(Br)ccc21 (stereo unspecified) | 12.6% (inactive)
93 | CC(=O)Nc1ccc(C=CC(=O)c2ccc([N+](=O)[O-])cc2)cc1 | 84.1% (active)
94 | Cc1ccc(-n2nc(-c3ccco3)cc2C(=O)NCc2cccnc2)cc1 | 38.1% (active)
95 | Cc1cccc(C)c1NC(=O)C(Cl)C(=O)c1ccccc1 (stereo unspecified) | 68.9% (active)
96 | CN(C)CCCNC(=O)/C=C/c1ccc(OCc2c(F)cccc2Cl)cc1 | 10.8% (inactive)
97 | CN1CCC[C@@H]1CCO[C@](C)(c1ccccc1)c1ccc(Cl)cc1 | 27.9% (active)
98 | O=C1C=CC(=O)N1c1ccc(N2CCCCC2)cc1 | 36.2% (active)
99 | O=C(NNc1ccccn1)c1ccc(Cl)nc1 | 2.34% (inactive)
100 | Cc1ccc(NC(=O)Cn2sc3ccccc3c2=O)cc1 | 74% (active)
101 | Cc1cc(C)nc(S/C=C/C(=O)c2ccccc2)n1 | 96.8% (active)
102 | O=C(N/N=C/C=C/c1ccco1)c1cccs1 | 40.2% (active)
103 | Cc1ccc(Cc2c(-c3ccco3)nc3ccc(Cl)cn23)cc1 | 32.4% (active)
104 | C[C@@H]1C[C@@H]2O[C@H]2/C=C\C=C\C(=O)Cc2c(Cl)c(O)cc(O)c2C(=O)O1 | 53.1% (active)
105 | O=C(NNc1c2ccccc2nc2ccccc12)c1cc2ccccc2cc1O | 35.2% (active)
106 | Cc1cccc(C)c1NC(=O)C(c1ccc(C(F)(F)F)cc1)n1c(=O)c(-c2ccco2)nc2ccccc21 (stereo unspecified) | 80.6% (active)
